Consider 40 compounds from PubChem BioAssay (NCI).

Compounds without any hit were thinned out: in the full panel of roughly 83,000, 20% have a hit.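 Method: cells in 96-well plates; compound added at one concentration; 48 h incubation; percent growth measured; values under 10 scored active.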 Values without a mark were called inactive. Activity calls are given as the source filed them.

The subject of this assay is CCRF-CEM leukemia. Briefly: NCI-60 one-dose screen, 48 h (100 = growth as untreated, 0 = no growth, -100 = all killed). The note with it: 10 µM unless noted. On the procedure: Growth inhibition of the CCRF-CEM human tumor cell line is measured as a screen for anti-cancer activity. Cells are grown in 96 well plates and exposed to the test compound for 48 hours. Compounds are tested at a single concentration, which is 10^-5 M for most compounds. The reported endpoint is percent growth (GI% or GIPRCNT), where numbers from 0 - 100% represent growth inhibition, and numbers from -100% - 0 represent cell death. For example, a value of 40 represents 60% growth inhibition. A value of 0 means no net growth occurred over the course of the experiment. A value of -40 indicates 40% of cells at the beginning of the experiment died by the end of the experiment. A value of -100 means all cells are dead at the end of the experiment.
NCI-60 Human Tumor Cell Lines Screen was performed using the standard one-dose NCI protocol, which is described in more detail at https://dtp.cancer.gov/discovery_development/nci-60/default.htm.
Compounds with GIPRCNT values below 10 were considered active. Activity score was based on GIPRCNT using the following formula: […]
Score is 0 for GIPRCNT values of 100 or above, 50 for GIPRCNT values of 0, and 100 for GIPRCNT values of -100.
`C#Cc1nc(C2=C(C)C(O)CC2)cs1` (stereo not given): the growth was 102%.

In the case of `COc1ccc(/C=N/Nc2ccnc3cc(Cl)ccc23)cc1Cl`, the growth is -19.8% (active).

Turning to `C/C(=N\NC(N)=O)c1c(O)sc(=O)[nH]c1=O`, the growth was 100%.

Turning to `COc1ccc(-c2csc(N/N=C/c3c(-c4ccc(S(C)(=O)=O)cc4)nc4ccccn34)n2)cc1`, the growth was 94.2%.

Regarding `Fc1ccc(-c2cc3nc(C(Cl)Cl)nc(-c4ccc(Cl)cc4)n3n2)cc1`, the growth was 56.8%.

Turning to `Cc1c(NC(=O)CSc2nc3sc4c(c3c(=O)n2-c2ccc(Cl)cc2)CCCC4)c(=O)n(-c2ccccc2)n1C`, the growth was 98.2%.

Take `CCN1C(=S)N(CC)C2C1N=C(SC)N2/N=C/C=C/c1ccccc1[N+](=O)[O-]` (stereo not given): the growth is 93.1%.

With `Nc1nc(N)c2c(n1)NC(c1ccc(C(F)(F)F)cc1)CC(c1ccc(Nc3nc(NCCO)nc(Nc4ccc(Cl)cc4)n3)cc1)=N2` (stereo not given), the growth was -5.25% (active).

Regarding `CC1=C(C)C(=O)C(Nc2ccccc2)=C(Cl)C1=O`, the growth was 5.28% (active).

For the compound `Cc1cc(=O)oc2cc(OCCCOc3ccc(/C=C/C(=O)Nc4ccc(Cl)cc4)cc3)ccc12`, the growth was 68.2%.

For `COc1cc(/C=C/C(=O)c2ccc(C(F)(F)F)cc2)ccc1Oc1nc(NCCO)nc(N2CCOCC2)n1`, the growth is 4.08% (active).

Turning to `Clc1ccc2oc3c(NCCCn4ccnc4)c4ccccc4nc3c2c1`, the growth was 19.4%.

Consider `O=C(N/N=C/c1ccc(Br)s1)c1[nH]c2ccc(Br)cc2c1-c1ccccc1`, for which the growth is 9.08% (active).

With `COc1ccc2[nH]cc(-c3cc(N)n4nc(-c5c[nH]c6ccc(OC)cc56)cc4n3)c2c1`, the growth is 0.363% (active).

Consider `COc1ccc(C(=O)/C=C/c2ccc(OCc3ccc(C)cc3)c(OC)c2)cc1OC`, for which the growth was 32.2%.

`CS(=O)(=O)c1ccc(-c2nc3ccccn3c2-c2nc3ccc([N+](=O)[O-])cc3[nH]2)cc1`: the growth was 101%.

For the compound `CN(C)CCCOc1c2ccc(Cl)cc2nc2c1oc1ccccc12`, the growth was 0.191% (active).

On to `OC1CCN(CCCOc2c3ccc(Cl)cc3nc3c2oc2ccccc23)CC1`, for which the growth is 2.24% (active).

Take `Cc1nc(-c2cc3ccccc3oc2=O)ccc1C(=O)/C=C/c1ccc(N2CCOCC2)cc1`: the growth was 72.4%.

On to `Clc1ccc2c(NCCCN3CCOCC3)c3oc4ccccc4c3nc2c1`, for which the growth was 32.8%.

For the compound `N#Cc1nc(-c2ccccc2)oc1S(=O)(=O)N1CCN(CCc2ccccn2)CC1`, the growth was 1.54% (active).

For `C#C[C@]1(O)CC[C@H]2[C@@H]3CC=C4c5sc(-c6ccc(F)cn6)nc5CC[C@]4(C)[C@H]3CC[C@@]21C`, the growth was 8.87% (active).

Consider `c1ccc(CNc2ncnc3ccc(-c4cnc5[nH]ncc5c4)cc23)cc1`, for which the growth was 73.1%.

`COc1ccc(/C=C2\SC(=Nc3cc(C)on3)NC2=O)cc1`: the growth is 101%.

As for `Cc1cc2nc3c4cc(Cl)ccc4n(CC(=O)NCCN(C)C)c3nc2cc1C`, the growth was -14.5% (active).

For `Cc1cc2nc3c4cc(Cl)ccc4n(CC(=S)NCCN(C)C)c3nc2cc1C`, the growth was -49.3% (active).

As for `Cn1cc(-c2cc(N)n3nc(-c4cn(C)c5ccc(F)cc45)cc3n2)c2cc(F)ccc21`, the growth is 3.2% (active).

In the case of `Cc1nc(-c2cc3ccccc3oc2=O)ccc1C(=O)/C=C/c1ccccn1`, the growth was 6.22% (active).

With `CC(=O)Oc1ccccc1C(=O)Nc1cc(C(C)C)ccc1C`, the growth was 14.6%.

`C=CCSc1ccc2c(c1)C(N1CCNCC1)=Nc1ccccc1O2`: the growth is 66.6% [8.25 µM].

Take `CS(=O)(=O)c1ccc(-c2nc3ccccn3c2/C=N/Nc2nc(-c3ccc(Cl)cc3)cs2)cc1`: the growth was 85.6%.

Turning to `C#C[C@]1(O)CC[C@H]2[C@@H]3CC=C4c5sc(Nc6ccc(Cl)cn6)nc5CC[C@]4(C)[C@H]3CC[C@@]21C`, the growth is 15.1%.

For the compound `Nc1c(C(=O)Nc2ccc(Cl)cc2)sc2nc(-c3cnccn3)cc(-c3cccs3)c12`, the growth was 88.6%.

Take `C#Cc1nc(C2=C(C)C(O)/C(=N/O)C2)cs1` (stereo not given): the growth is -27.7% (active).

On to `COc1ccc(CNS(=O)(=O)/N=C2\NC(=O)NC2=C(Cl)Cl)cc1`, for which the growth is 15.8%.

As for `[Cl][Ru].c1ccc(-c2cc(-c3ccccn3)nc(-c3ccccn3)c2)cc1.c1ccc(-c2ccnc3c2ccc2c(-c4ccccc4)ccnc23)cc1`, the growth was 0.187% (active).

As for `O=C1Nc2ccccc2Oc2ccc(S(=O)(=O)CC3CO3)cc21` (stereo not given), the growth was 25.7%.

Take `CN(C)c1ccc(/C=c2\sc3nc4ccccc4n3c2=O)cc1`: the growth is 13.8%.

As for `Cc1sc2nc(NCc3ccccc3Cl)[nH]c(=O)c2c1C`, the growth was 65.3%.

Consider `O=C(N/N=C/c1ccc([N+](=O)[O-])s1)c1[nH]c2ccc(Br)cc2c1-c1ccccc1`, for which the growth is 16.1%.
